The record followed here is PubChem BioAssay (EPA / NIEHS).

Records with an inconclusive call do not appear. Some structures have more than one record in an assay (separate samples or runs), and their calls can disagree. Activity calls are given as the source filed them. Rule for the calls: active = hit-call score of the fitted dose curve at least 0.9, where 1 is the maximum; inconclusive = response in the unintended direction; inactive = score below 0.9.

Sequence of Luciferin 4-monooxygenase (Photinus pyralis) (P08659 whole entry, looked up): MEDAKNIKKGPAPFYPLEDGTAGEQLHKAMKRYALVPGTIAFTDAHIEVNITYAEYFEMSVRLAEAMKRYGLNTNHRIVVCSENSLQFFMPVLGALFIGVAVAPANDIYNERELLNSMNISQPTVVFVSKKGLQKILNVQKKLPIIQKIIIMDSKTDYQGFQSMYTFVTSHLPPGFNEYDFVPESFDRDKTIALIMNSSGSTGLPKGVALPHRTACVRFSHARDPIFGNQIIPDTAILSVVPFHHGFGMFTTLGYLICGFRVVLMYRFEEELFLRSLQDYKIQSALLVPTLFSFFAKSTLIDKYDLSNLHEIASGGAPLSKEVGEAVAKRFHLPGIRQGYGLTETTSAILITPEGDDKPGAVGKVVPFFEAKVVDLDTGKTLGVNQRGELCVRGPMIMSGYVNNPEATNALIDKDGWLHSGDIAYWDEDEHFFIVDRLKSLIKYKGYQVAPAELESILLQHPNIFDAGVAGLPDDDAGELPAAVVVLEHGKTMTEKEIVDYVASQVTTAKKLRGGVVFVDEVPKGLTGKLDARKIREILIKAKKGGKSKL

For the assay, the target named is Luciferin 4-monooxygenase (Photinus pyralis) (UniProt P08659). Nature of the assay: CCTE_Simmons_QuantiLum_inhib_2: CCTE's Firefly Luciferase Inhibition Assay, Simmons Lab (AID 2283767).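 For AC50: potency for inhibitors that lower luciferase luminescence relative to DMSO.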 The method, boiled down:
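First, 5 ng purified luciferase in phosphate buffer with BSA is dispensed per well. Next, test chemicals (5 nM to 87.5 uM final, 0.5% DMSO) are added and incubated 30 min at 37C in darkness. Finally, luciferin reagent is injected and luminescence read kinetically.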
For `CN(C)C(=O)Nc1ccccc1`, the result was inactive.

Turning to `CC(C)(C)c1cccc(O)c1`, the call was inactive.

Usually AC50 stands for the concentration at which the activity in the assay is half-maximal. As to `CN1CCc2cccc3c2[C@H]1Cc1ccc(O)c(O)c1-3`, the AC50 is 12.5 µM (active).

As to `NC(N)=S`, the AC50 is 10.4 µM (active) and the result was inactive.

As to `CCCCC/C=C\C=C\C(=O)OCC`, the call was inactive.

For `O=Cc1ccccc1O`, the compound was called inactive.

On to `O=C(O)CS`, for which the result was inactive.

`CCCCCCCCCCCCS`: the result was inactive.

For `CCCCCCCCOC(=O)c1ccc(O)cc1`, the outcome was inactive.

With `O=c1cc(-c2ccc(O)cc2)oc2cc(O)cc(O)c12`, the AC50 was 7.35 µM (active).

As for `CCCc1ccc(N)cc1`, the result was inactive.

With `O=C(O)C1=NN(c2ccc(S(=O)(=O)O)cc2)C(=O)C1`, the outcome was inactive.

In the case of `CCCc1ccc(O)cc1`, the outcome was inactive.

Turning to `CCCCCCOc1ccc(O)cc1`, the AC50 is 53.8 µM (active).

Regarding `c1ccc2scnc2c1`, the concentration at half-maximal activity (AC50) was 31.7 µM (active) and the compound was called inactive.

For the compound `O=c1cc[nH]cc1`, the outcome was inactive.

Consider `CC1=CCC(=C(C)C)CC1`, for which the result was inactive.

Turning to `CCC(C)(C)C1CCC(=O)CC1`, the result was inactive.

`Cc1cccc(O)c1`: the result was inactive.

For `O=C1OC2(c3ccc(O)cc3Oc3cc(O)ccc32)c2ccccc21`, the outcome was inactive.

As to `COc1ccccc1O`, the compound was called inactive.

Consider `[O-]/[N+](=N\O)c1ccccc1`, for which the concentration at half-maximal activity (AC50) is 31.7 µM (active).

Turning to `CCCCCCCCCCCCOCCOS(=O)(=O)O`, the result was inactive.

For the compound `CC(=O)Nc1cc(S(=O)(=O)O)cc2cc(S(=O)(=O)O)c(N=Nc3ccccc3)c(O)c12`, the AC50 is 21.2 µM (active).

For `CCc1cccc(O)c1`, the AC50 was 55.2 µM (active).
